Compound activity: PubChem, several laboratories
This is a sample that favours compounds with a hit; in the whole collection about 1.1% have one here.
Rv3671c inh = inhibitors of M. tuberculosis serine protease Rv3671c; actives 0.048% (n = 320,000); AID 2606; inhibition, % at 5.96 µM; in the data active = inhibition above about 38%;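 note: extracellular domain of Rv3671c used as enzyme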
RecA intein inh = inhibitors of M. tuberculosis RecA intein splicing; P9WHJ3; cell-free RecA intein splicing, fluorescence; inhibition, % (no concentration beside the values); actives 0.75% (n = 290,000); AID 2221; in the data active = inhibition above about 30%
Target sequence (P9WHJ3 whole entry, looked up): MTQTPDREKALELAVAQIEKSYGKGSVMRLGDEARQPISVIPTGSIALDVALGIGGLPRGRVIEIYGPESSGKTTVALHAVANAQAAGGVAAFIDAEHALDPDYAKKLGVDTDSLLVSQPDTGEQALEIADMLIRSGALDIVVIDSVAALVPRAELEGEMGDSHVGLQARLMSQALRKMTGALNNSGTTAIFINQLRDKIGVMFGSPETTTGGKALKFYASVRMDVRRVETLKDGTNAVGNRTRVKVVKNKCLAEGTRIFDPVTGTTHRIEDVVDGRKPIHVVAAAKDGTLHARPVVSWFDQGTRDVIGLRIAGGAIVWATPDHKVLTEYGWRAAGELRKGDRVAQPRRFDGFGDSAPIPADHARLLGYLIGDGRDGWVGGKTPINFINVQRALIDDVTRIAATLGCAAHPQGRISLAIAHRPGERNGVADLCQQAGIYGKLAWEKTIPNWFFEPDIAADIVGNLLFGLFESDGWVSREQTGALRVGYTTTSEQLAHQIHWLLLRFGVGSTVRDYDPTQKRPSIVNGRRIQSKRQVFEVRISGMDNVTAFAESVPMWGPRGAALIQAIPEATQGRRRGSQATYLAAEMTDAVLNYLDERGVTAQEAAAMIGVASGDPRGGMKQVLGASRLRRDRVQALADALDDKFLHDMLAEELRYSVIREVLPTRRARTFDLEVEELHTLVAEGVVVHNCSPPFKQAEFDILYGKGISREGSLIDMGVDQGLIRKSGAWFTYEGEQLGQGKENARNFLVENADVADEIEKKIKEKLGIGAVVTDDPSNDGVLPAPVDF
Mtb bLac sens = beta-lactam sensitization of Mtb H37Rv; inhibition, % at 25 µM; actives 0.27% (n = 330,000); AID 434955; M. tuberculosis H37Rv growth with meropenem, percent inhibition; call rule not given here;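 note: growth measured after seven days incubation then overnight dye step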
PriA SSB inh = blocks PriA binding to SSB C-terminal tail. AlphaScreen SSBct-PriA binding, biotinylated peptide. AID 1272365. actives 0.6% (n = 430,000). inhibition, % at 33 µM; in the data active = inhibition mostly above about 37%, no sharp cut-off; inactive = mostly below about 20%
Mtb UGM inh = Mtb UDP-galactopyranose mutase inhibition | P9WIQ1 | purified UGM, fluorescence polarization probe displacement | inhibition, % at 10 µM | actives 0.06% (n = 320,000) | AID 504406; in the data active = inhibition above about 10%, passing the limit was not always enough
A number is an active result; i = inactive; nt = no result given; ! = not confirmed by another sample.

SMILES	Rv3671c inh	RecA intein inh	Mtb bLac sens	PriA SSB inh	Mtb UGM inh
Cc1csc(C(=O)NCc2nn(CCN3CCCC3)c(=O)c3ccccc23)c1	nt	nt	nt	45.0	nt
CCOc1cccc(C=NN2C(=O)CSC2=S)c1O	nt	nt	nt	71	nt
C=CCNc1nc(-c2ccccn2)nnc1-c1ccccc1	i	i	i	i	i
CCc1ccccc1Nc1nc(-c2cccnc2)cs1	i	i	i	i	i
COc1cccc(C(=O)C=CNc2cc(C)ccc2O)c1	nt	nt	nt	i	nt
CCN(CC)c1ccc(Nc2nc(-c3cccnc3)cs2)cc1	i	i	i	41	i
CCc1ccccc1NC(=O)C(=O)NCc1cccs1	nt	nt	nt	i	nt
Cc1cccc(C)c1NC(=S)NN=Cc1c(Cl)cccc1Cl	nt	nt	nt	i	nt
CC(C)(Oc1ccc(Cl)cc1)C(=O)NCCNc1ccc(Nc2ccccn2)nn1	nt	nt	nt	31.0	nt
COc1cnc(-c2ccccn2)nc1N(C)c1ccccc1	i	i	i	98	i
Cn1c2ccccc2c2ccccc21	nt	nt	nt	i	nt
CC(=NN1CCN(c2ccc(Cl)cc2)CC1)c1cccc([N+](=O)[O-])c1	nt	nt	nt	i	nt
CCn1c(Nc2cccc(C)c2)nc2ccccc21	nt	nt	nt	i	nt
Nc1c(Cl)ncnc1N/N=C/c1ccc(O)cc1	i	i	i	nt	i
CCOC(=O)c1c(C)[nH]c(C(=O)OCC(=O)Nc2sc(C(=O)N(C)C)c(C)c2C(=O)OCC)c1C	i	i	i	i	i
COc1ccccc1NC(=O)CSc1n[nH]c(-c2ccccn2)n1	i	i	i	76.7	i
O=C(Nc1nc(-c2ccccn2)cs1)C1COc2ccccc2O1 (stereo unspecified)	i	nt	i	71	i
N#Cc1ccccc1N=Cc1c[nH]c2ccccc12	nt	nt	nt	i	nt
COc1cnc(-c2ccccn2)nc1Oc1ccccc1	i	i	i	64	i
COc1cccc(-n2nnc3c(SC(C(C)=O)C(=O)N(C)C)ncnc32)c1 (stereo unspecified)	nt	nt	nt	i	nt
CC(C)(C)CC(=O)Nc1cc(S(=O)(=O)N2CCCCCC2)ccc1Cl	i	i	i	i	i
O=C(Nc1nc(-c2ccccn2)cs1)c1ccccc1	nt	nt	nt	100.8	nt
O=[N+]([O-])c1ccccc1Nc1nc(-c2cccnc2)cs1	i	nt	i	52	i
O=C(Cc1cc(=O)[nH]c(SCc2ccccc2F)n1)NCc1ccc(Cl)cc1	nt	nt	nt	i	nt
O=C(Nc1nnc(Cc2cccs2)o1)c1cccs1	nt	nt	nt	i	nt
SMILES	Rv3671c inh	RecA intein inh	Mtb bLac sens	PriA SSB inh	Mtb UGM inh
CC(N)C(=O)Nc1nc(-c2ccccn2)cs1 (stereo unspecified)	nt	nt	nt	i	nt
CCSc1ccc(C(=O)Nc2nnc(Cc3cccs3)o2)cc1	nt	nt	nt	36	nt
CCOC(=O)c1cnc2sc(C)nn2c1=O	nt	nt	nt	i	nt
Cn1c(-c2ccc(Br)cc2)cnc1SCc1ccccc1	nt	nt	nt	67	nt
CCOC(=O)CSc1nc(-c2ccccn2)ncc1OC	i	i	i	83	i
Oc1c(Cl)cc(Cl)cc1C=Nc1ccccc1N1CCCC1	i	i	i	nt	i
Cc1ccc(NCCN(C)C)c2c(=O)c3cc(O)ccc3sc12	nt	nt	nt	62	nt
CC(=O)N1CCN(S(=O)(=O)c2ccc(C(=O)Nc3cccnc3)cc2)CC1	nt	nt	nt	i	nt
CN1CCc2cc(C(CNS(=O)(=O)c3ccc(F)cc3)N3CCCCC3)ccc21 (stereo unspecified)	nt	nt	nt	i	nt
CC(=O)Cn1ncc(Br)c(Br)c1=O	nt	i	nt	i	nt
O=C(CSc1nc2cc3c(cc2c(=O)n1Cc1ccco1)OCO3)Nc1ncn[nH]1	nt	nt	nt	i	nt
O=C(Nc1nc(-c2ccccn2)cs1)C1CC1c1ccccc1C(F)(F)F (stereo unspecified)	nt	nt	nt	i	nt
COc1ccc(N2C(=O)C(Cl)=C(NCc3ccccc3)C2=O)cc1	i	36	i	i	i
Cc1ccc2nc(Cl)c(C=NNC(=O)CN3CCOCC3)cc2c1	nt	nt	nt	i	nt
Cc1cccc(NC(=O)CSc2cccc3cccnc23)c1	i	i	i	49	i
COC1(OC)C(/C=C\c2ccc(C)cc2)C(C#N)(C#N)C1(OC)OC (stereo unspecified)	nt	nt	nt	i	nt
O=c1c2[nH]c3ccccc3c2nc(SCc2ccccn2)n1-c1ccccc1F	nt	nt	nt	i	nt
O=c1cc(Nc2cccc(Br)c2)[nH]c(=O)[nH]1	i	i	i	i	i
CCOc1ccc(N)c([N+](=O)[O-])c1	nt	nt	nt	39	nt
Cc1ccc(N2CC(C(=O)NCCn3ccnc3-c3ncccn3)CC2=O)cc1C (stereo unspecified)	nt	nt	nt	43.0	nt
CC(=NNc1nc2ccccc2[nH]1)c1ccc2c(c1)OCCO2	nt	nt	nt	42	nt
O=C(NN=CC1C(=O)NC(=S)N(c2ccccc2)C1=O)c1cc(Br)c(O)c(Br)c1 (stereo unspecified)	nt	nt	nt	62	nt
NCCc1nc(-c2ccccn2)no1	nt	nt	nt	i	nt
Cc1ccc(-c2nc(NN=Cc3cccc([N+](=O)[O-])c3)c3ccccc3n2)cc1	nt	nt	nt	i	nt
Oc1ccccc1C(Nc1nccs1)c1ccc2cccnc2c1O (stereo unspecified)	i	i	i	66	i
SMILES	Rv3671c inh	RecA intein inh	Mtb bLac sens	PriA SSB inh	Mtb UGM inh
C=CCn1c(-c2cccnc2Cl)nc2cc(Cl)c(Cl)cc21	i	i	i	i	i
CCn1c(C2CCN(S(=O)(=O)c3cc(F)ccc3OC)CC2)nn(CCOC)c1=O	nt	nt	nt	i	nt
Cc1ccc(S(=O)(=O)Nc2ccc3c(c2)c2c(n3S(=O)(=O)c3ccc(C)cc3)CC(C)(C)CC2=O)cc1	nt	nt	nt	i	nt
O=C(COC(=O)c1ccc2c(c1Cl)C(=O)c1ccccc1C2=O)NC1CC1	i	41	i	i	i
Oc1ccc(C=Nc2ccc3ncccc3c2)c(O)c1	i	53	i	nt	i
CCOc1ccccc1NC(=O)N1CCC[C@H](Cc2nc(-c3ccccc3F)no2)C1	nt	nt	nt	i	nt
O=C(Nc1ccccn1)c1ccc(=O)n(Cc2cccc(F)c2)n1	nt	nt	nt	i	nt
NCCc1nc(-c2ccccn2)n[nH]1	nt	nt	nt	93	nt
CCn1c(=NS(=O)(=O)c2ccc(C)cc2)sc2c(C)cc(C)cc21	nt	nt	nt	i	nt
CCCCCCCOC(=O)c1ccc(OC(=O)c2cccnc2)cc1	i	64	i	i	i
CN(C)S(=O)(=O)c1cccc(NC(=S)NN=Cc2ccc(O)c(O)c2O)c1	nt	nt	nt	102.1	nt
Cn1nc(C(=O)Nc2nc(-c3ccccn3)cs2)c2ccccc2c1=O	nt	nt	nt	43.0	nt
COc1ccc(OC)c(C2CC(=O)C(C)C(c3cc(OC)ccc3OC)N2)c1 (stereo unspecified)	i	i	i	i	i
CC(=NNC(=S)N1CCC1)c1ccccn1	nt	nt	nt	72	nt
COc1ccc(N2CCCS2(=O)=O)cc1NC(=O)C(=O)NCCCc1ccccc1	nt	nt	nt	i	nt
CCCc1cc(=O)[nH]c(-n2nc(C)cc2NC(=O)C(C)(C)CCl)n1	nt	nt	nt	44	nt
COc1ccccc1-c1c(C)oc2cc(OC(=O)c3ccco3)ccc2c1=O	i	30.6	i	i	i
O=C(OCn1ncc(Br)c(Br)c1=O)c1c(F)cccc1F	i	53	i	nt	i
